Screens as filed in PubChem.
CendR NRP1 mod: alters CendR peptide binding to human NRP-1. FAM-RPARPAR peptide binding to NRP-1, fluorescence polarization. inhibition, % at 25 µM. 0.85% of 360,000 active;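 active = inhibition or corrected inhibition above about 18%, plus a signal ratio from 0.5 to 1.5, limit read from the data, passing the limit was not always enough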
Target sequence (O14786 whole entry, looked up): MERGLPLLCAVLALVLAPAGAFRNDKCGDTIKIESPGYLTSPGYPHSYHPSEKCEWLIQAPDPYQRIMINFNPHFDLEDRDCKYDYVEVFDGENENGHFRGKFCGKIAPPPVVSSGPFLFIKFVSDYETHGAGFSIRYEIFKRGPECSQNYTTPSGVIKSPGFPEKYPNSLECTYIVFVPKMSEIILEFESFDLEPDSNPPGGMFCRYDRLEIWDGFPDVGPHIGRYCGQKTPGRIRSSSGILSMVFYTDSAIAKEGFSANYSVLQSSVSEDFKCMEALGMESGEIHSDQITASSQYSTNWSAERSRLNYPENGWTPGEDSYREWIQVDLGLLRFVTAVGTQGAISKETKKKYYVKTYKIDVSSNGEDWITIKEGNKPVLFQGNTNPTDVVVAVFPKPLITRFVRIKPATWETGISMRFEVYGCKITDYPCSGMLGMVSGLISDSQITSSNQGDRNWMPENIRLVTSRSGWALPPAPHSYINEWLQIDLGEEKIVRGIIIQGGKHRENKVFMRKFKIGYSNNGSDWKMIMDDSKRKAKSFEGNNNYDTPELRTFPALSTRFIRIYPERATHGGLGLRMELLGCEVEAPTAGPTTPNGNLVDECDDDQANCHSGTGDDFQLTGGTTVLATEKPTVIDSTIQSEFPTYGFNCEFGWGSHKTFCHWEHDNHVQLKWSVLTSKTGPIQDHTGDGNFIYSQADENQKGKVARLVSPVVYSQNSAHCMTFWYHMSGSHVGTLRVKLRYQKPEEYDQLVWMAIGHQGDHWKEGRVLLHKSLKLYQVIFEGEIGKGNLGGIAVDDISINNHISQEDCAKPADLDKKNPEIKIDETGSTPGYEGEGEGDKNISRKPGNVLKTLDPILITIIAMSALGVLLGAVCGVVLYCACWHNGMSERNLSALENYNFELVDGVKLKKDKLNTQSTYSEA
NadD block: NadD (S. aureus) enzyme inhibition; purified NadD enzyme, colorimetric absorbance read-out; inhibition, % at 20 µM; 0.78% of 360,000 active; in the data active = inhibition above about 26%
CRFBP-R2 block: blocks CRF-induced signaling of the CRF-BP/CRF-R2 complex | HEK293 CRF-R2/CRF-BP, CRF-induced calcium fluorescence | inhibition, % at 11.8 µM | 0.59% of 350,000 active | AID 588475;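 active = inhibition of the ligand-induced calcium signal above about 50% at the single tested concentration, limit read from the data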
Myeloid diff 2: compounds promoting myeloid differentiation | ER-HoxA9 myeloid progenitors, lysozyme-GFP differentiation, flow cytometry | calls only at 10 µM | 1% of 360,000 active;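 active = normalized GFP-positive differentiation at or above the plate's own cutoff, the solvent-only control mean plus 3 SD; inconclusive = no clear call, values can overlap the other calls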;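 also: cells exposed to compound for four days before flow analysis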
FAS-TE inh: FAS thioesterase (human) inhibition; recombinant FAS-TE, OMFH fluorogenic substrate, fluorescence endpoint; inhibition, % at 15 µM; 0.67% of 360,000 active; AID 602261;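 active = compounds whose normalised, plate-corrected inhibition of enzyme fluorescence in the single-dose primary screen is 50% or more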
NadD inh conf: NadD (S. aureus) inhibition, single concentration confirmation. shares compounds with NadD block. purified S. aureus NadD, colorimetric enzyme assay. inhibition, % at 20 µM. 13% of 2,000 active. AID 624309; in the data active = inhibition mostly above about 42%, no sharp cut-off; inactive = mostly below about 42%
Large screens that a line does not name were inactive (follow-up assays come after a bar, where shown). An excerpt weighted towards active compounds, which were near 3.6% of everything screened.

O=C(Nc1ccc(S(=O)(=O)Nc2ncccn2)cc1)c1ccc(Br)cc1	none
COC(=O)c1ccc2c(=O)n(Cc3ccco3)c(SCC(=O)Nc3ccc(C)c(Cl)c3)nc2c1	none
CCN1CCN(C(=S)c2ccc(-c3ccccc3)cc2)CC1	none
COc1ccccc1NC(=O)c1c(Nc2ccccc2F)sc(C(=O)Nc2cccc(Cl)c2)c1N	NadD block 43 | NadD inh conf inactive
CCCCCCCCN1C(=O)[C@H](CC(=O)NCc2cccc3ccccc23)C[C@@]2(C(=O)OCC)CCCC=C12	none (no result: CRFBP-R2 block)
CC(C)(C)OC(=O)N[C@@H](Cc1ccccc1)C(=O)N1CCC(C(=O)N[C@@H](CCC(N)=O)C(=O)O)CC1	none
Cc1ccc(-c2cc(-c3ccco3)c3c(N)c(C(=O)NN)oc3n2)cc1	NadD block 28, Myeloid diff 2 active | NadD inh conf inactive
Nc1nc(N)c2[nH]c(=S)[nH]c2n1	none
COc1cc2c(C#N)c(N3CCc4ccccc4C3)nc(N)c2c(N)n1	NadD block 42, Myeloid diff 2 active | NadD inh conf inactive
CC(C)c1ccc(/C=N/NC(=O)c2nnn(-c3nonc3N)c2CSC2=NCCS2)cc1	NadD block 32 | NadD inh conf inactive
CC(=O)Nc1ccc(CN(C)c2c(C)nc3ccc(C(=O)NCCCN4CCCC4=O)cn23)cc1	none (no result: CRFBP-R2 block)
Cc1cccc(C(=O)OCC(=O)NC2CCCCCCC2)c1	none
COc1ccccc1/C=N/NC(=O)c1ccc(CN2C(=O)c3cccc4cccc2c34)cc1	NadD block 35 | NadD inh conf inactive
Cc1ccc(S(=O)(=O)N2[C@H](CC(=O)c3ccc(F)cc3)OC[C@@H]2C(C)C)cc1	none (no result: NadD block, CRFBP-R2 block, FAS-TE inh)
CC1(O)c2ccccc2C(=O)N1Cc1ccccc1 (stereo not given)	none
COC(=O)c1ccccc1NC(=O)CCCCCn1nnc2ccccc2c1=O	none
CC(C)(C)c1ccc(Oc2cccc(C3CC(=O)C(C4NCCc5ccccc54)C(=O)C3n3cncn3)c2)cc1 (stereo not given)	NadD block 40.5 | NadD inh conf inactive
O=C(CSc1nc2ccccc2s1)N1c2ccccc2Sc2ccc(Cl)cc21	none
CCC(=O)Nc1ccc2c(c1)OC[C@@H](C)NC[C@@H](C)[C@@H](OC)CN(C)C2=O	none (no result: NadD block, CRFBP-R2 block, FAS-TE inh)
O=C(Nc1ccc(S(=O)(=O)Nc2nccs2)cc1)/C(=C/c1ccccc1Cl)NC(=O)c1ccccc1	NadD block 39 | NadD inh conf 56
CN(Cc1ccncn1)C(=O)C1CCC(=O)N(Cc2cccc(C(F)(F)F)c2)C1 (stereo not given)	none
N/C(=N\c1nc(CSc2ccc(Cl)cc2)cc(=O)[nH]1)Nc1cccc2ccccc12	NadD block 26.6 | NadD inh conf inactive
CCC(=O)N=c1ccn(C2=Nc3ccccc3NC2=C(C#N)C#N)cc1	none
Cc1ccc2nc(/C(C#N)=C\c3ccc(Oc4ccc([N+](=O)[O-])cn4)cc3)[nH]c2c1	NadD block 36 | NadD inh conf inactive
COc1cc(NS(=O)(=O)c2ccc(NC(=O)/C(=C/c3ccccc3Cl)NC(=O)c3ccccc3)cc2)nc(OC)n1	NadD block 33 | NadD inh conf 49
CC1(C(=O)O)CCCN1C(=O)c1cccc2ccccc12 (stereo not given)	none (no result: CRFBP-R2 block)
O=C(N/N=C/c1ccccn1)c1cc(-c2ccc(Br)cc2)nc2ccccc12	NadD block 32.0 | NadD inh conf inactive
NC(=O)CC(NC(=O)Cc1ccc(Cl)cc1)c1ccc(NC2CCCC2)c([N+](=O)[O-])c1 (stereo not given)	none
O=C(NCc1nc2ccccc2[nH]1)C1=C[C@@H](c2csc3ccccc23)C[C@@H](OCc2ccc(CO)cc2)O1	NadD block 34.3 | NadD inh conf inactive
CCOC(=O)Nc1ccc2c(c1)nc(CN1CCCCC1)n2C	none (no result: CRFBP-R2 block)
COc1ccc(Cl)cc1C(=O)NNC(=S)NC(=O)c1cc(-c2ccc(Cl)cc2)nc2ccccc12	NadD block 71.9 | NadD inh conf inactive
CCCCNC(=S)N1CCN(c2ccc(C(C)=O)cc2)CC1	none
CCc1cccc2c(/C=N/NC(=O)c3cccc(S(=O)(=O)Nc4ccccc4Cl)c3)c[nH]c12	NadD block 32.0 | NadD inh conf 52.5
CCOc1cccc(=O)c2c(C)n(CC(=O)c3ccccc3)c(C)c12	NadD block 48.4 | NadD inh conf inactive
CCOC(=O)c1cc2c(=O)n3ccccc3nc2n(Cc2ccco2)c1=NC(=O)c1cccc(OC)c1	NadD block 45 | NadD inh conf inactive
CCOC(=O)C1=C(C)N(C[C@@H]2CC[C@@H](Cc3ccc(-c4ccccc4)cc3)O2)C(=O)NC1c1ccc(SCc2ccco2)c([N+](=O)[O-])c1 (stereo not given in full)	NadD block 59 | NadD inh conf inactive
O=C(CN1c2ccccc2Sc2ccccc21)NNC(=S)Nc1ccc(Cl)cc1Cl	NadD block 37 | NadD inh conf 51
